The results in this text go back to ChEMBL document CHEMBL2218924, “A broad activity screen in support of a chemogenomic map for kinase signalling research and drug discovery” (Biochem J, 2013).

Assay [1] has as its target T1, Mitogen-activated protein kinase kinase kinase 5 (Homo sapiens) (UniProt Q99683).
T1 sequence (whole entry): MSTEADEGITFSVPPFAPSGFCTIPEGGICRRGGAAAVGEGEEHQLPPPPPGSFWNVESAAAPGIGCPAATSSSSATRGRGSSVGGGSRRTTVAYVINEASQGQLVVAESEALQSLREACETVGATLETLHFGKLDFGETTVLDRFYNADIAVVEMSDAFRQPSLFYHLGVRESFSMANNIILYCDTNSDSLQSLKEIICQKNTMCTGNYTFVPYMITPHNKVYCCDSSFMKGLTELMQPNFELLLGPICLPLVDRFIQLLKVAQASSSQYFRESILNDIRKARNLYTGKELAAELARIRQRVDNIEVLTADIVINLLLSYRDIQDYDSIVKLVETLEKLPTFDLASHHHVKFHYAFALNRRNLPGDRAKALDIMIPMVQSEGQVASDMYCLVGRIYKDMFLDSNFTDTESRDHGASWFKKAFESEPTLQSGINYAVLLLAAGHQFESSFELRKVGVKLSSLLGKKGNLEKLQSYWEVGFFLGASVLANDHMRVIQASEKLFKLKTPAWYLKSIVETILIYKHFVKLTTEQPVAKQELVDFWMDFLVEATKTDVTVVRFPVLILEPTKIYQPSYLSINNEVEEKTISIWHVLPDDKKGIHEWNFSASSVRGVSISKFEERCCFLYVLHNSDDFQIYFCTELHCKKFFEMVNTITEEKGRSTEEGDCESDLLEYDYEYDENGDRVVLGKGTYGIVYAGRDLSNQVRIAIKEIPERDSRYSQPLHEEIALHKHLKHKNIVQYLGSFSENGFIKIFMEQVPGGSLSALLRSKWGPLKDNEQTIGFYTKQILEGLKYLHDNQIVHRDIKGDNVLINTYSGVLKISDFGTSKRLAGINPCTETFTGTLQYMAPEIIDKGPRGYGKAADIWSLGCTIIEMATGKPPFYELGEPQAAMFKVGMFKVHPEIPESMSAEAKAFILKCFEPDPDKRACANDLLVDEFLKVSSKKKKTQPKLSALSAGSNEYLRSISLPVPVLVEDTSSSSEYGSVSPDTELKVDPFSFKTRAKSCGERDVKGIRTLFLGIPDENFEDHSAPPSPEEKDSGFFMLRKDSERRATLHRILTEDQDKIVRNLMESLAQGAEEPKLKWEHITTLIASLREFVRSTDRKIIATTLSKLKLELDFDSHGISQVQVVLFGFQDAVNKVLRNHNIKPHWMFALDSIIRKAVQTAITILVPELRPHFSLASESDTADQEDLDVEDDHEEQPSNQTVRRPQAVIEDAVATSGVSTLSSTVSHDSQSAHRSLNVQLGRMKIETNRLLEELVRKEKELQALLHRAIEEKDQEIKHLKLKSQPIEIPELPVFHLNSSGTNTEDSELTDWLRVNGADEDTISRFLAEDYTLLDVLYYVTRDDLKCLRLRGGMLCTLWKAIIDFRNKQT
The settings on record: at 10 µM.

Assay [2] addresses Tyrosine-protein kinase ABL2 (Homo sapiens) (UniProt P42684). The settings on record: at 10 µM.
Assay [3] has as its target T2, Aurora kinase A (Homo sapiens) (UniProt O14965).
T2 sequence (whole entry): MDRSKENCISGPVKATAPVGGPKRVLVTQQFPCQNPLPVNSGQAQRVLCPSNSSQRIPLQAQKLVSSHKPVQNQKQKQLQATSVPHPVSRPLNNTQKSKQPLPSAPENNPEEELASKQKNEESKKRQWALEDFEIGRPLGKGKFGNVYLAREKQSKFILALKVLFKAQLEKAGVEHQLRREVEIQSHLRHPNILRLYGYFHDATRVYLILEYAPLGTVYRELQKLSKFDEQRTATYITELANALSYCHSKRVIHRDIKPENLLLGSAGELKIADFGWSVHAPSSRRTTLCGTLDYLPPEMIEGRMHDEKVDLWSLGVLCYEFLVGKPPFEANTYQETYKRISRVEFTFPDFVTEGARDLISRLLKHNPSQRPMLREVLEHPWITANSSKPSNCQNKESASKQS
The following applies: at 1 µM.

Assay [4] concerns the target T2, Aurora kinase A (Homo sapiens). The settings on record: at 10 µM.
The target of assay [5] is Aurora kinase B (Homo sapiens) (UniProt Q96GD4). The settings on record: at 1 µM.
Assay [6] has the same target. The following applies: at 10 µM.
Assay [7] addresses Tyrosine-protein kinase ABL1 (Homo sapiens) (UniProt P00519). The settings on record: at 1 µM.
Assay [8] shares this target. The following applies: at 10 µM.
Assay [9] deals with Tyrosine-protein kinase ABL2 (Homo sapiens) (UniProt P42684). The settings on record: at 1 µM.
For assay [10], the target named is T3, Protein kinase C zeta type (Homo sapiens) (UniProt Q05513).
T3 sequence (whole entry): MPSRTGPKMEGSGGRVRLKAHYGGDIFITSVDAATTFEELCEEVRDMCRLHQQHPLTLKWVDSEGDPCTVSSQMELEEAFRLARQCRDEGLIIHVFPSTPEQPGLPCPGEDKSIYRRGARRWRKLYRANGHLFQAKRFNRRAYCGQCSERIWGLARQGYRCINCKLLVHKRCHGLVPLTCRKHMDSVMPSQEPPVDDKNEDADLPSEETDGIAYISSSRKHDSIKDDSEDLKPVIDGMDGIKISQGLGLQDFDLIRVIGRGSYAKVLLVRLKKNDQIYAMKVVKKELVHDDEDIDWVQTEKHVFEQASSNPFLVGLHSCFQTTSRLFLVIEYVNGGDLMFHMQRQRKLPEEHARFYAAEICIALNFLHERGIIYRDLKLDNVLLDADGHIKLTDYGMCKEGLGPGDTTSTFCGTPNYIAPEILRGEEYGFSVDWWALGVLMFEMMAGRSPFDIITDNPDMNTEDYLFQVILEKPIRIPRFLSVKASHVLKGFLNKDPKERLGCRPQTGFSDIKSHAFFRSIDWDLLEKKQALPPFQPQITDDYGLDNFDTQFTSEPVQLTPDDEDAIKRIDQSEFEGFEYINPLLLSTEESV
The settings on record: at 1 µM.

Sequence of Tyrosine-protein kinase ABL1 (Homo sapiens) (P00519 whole entry): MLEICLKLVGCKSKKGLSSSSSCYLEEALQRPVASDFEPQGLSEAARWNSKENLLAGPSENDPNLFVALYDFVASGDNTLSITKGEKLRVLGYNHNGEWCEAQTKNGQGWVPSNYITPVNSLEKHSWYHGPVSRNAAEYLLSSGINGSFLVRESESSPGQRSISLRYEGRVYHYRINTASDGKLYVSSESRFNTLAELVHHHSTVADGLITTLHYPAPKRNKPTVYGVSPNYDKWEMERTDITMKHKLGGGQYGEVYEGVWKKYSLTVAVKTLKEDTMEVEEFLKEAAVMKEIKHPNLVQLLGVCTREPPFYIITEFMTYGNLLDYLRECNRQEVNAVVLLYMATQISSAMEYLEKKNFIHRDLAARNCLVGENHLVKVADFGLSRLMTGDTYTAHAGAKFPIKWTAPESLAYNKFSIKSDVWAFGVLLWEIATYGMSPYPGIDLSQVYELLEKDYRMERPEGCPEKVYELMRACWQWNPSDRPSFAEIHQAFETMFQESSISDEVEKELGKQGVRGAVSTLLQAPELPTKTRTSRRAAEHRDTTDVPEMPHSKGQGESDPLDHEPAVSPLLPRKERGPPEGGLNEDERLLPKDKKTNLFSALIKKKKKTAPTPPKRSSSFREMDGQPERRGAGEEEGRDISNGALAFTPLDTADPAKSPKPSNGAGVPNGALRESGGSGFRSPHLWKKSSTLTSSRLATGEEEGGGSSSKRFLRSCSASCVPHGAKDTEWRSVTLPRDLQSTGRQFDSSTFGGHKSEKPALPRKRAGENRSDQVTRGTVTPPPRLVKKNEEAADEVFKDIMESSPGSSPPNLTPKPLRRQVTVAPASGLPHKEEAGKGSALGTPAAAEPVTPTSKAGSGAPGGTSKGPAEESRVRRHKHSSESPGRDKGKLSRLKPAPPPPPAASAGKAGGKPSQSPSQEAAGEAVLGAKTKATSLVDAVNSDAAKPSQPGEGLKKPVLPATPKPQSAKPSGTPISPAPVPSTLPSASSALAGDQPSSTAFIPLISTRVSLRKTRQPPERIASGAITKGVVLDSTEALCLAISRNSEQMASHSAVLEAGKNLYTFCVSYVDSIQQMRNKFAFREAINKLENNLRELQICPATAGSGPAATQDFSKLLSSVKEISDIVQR
Sequence of Tyrosine-protein kinase ABL2 (Homo sapiens) (P42684 whole entry): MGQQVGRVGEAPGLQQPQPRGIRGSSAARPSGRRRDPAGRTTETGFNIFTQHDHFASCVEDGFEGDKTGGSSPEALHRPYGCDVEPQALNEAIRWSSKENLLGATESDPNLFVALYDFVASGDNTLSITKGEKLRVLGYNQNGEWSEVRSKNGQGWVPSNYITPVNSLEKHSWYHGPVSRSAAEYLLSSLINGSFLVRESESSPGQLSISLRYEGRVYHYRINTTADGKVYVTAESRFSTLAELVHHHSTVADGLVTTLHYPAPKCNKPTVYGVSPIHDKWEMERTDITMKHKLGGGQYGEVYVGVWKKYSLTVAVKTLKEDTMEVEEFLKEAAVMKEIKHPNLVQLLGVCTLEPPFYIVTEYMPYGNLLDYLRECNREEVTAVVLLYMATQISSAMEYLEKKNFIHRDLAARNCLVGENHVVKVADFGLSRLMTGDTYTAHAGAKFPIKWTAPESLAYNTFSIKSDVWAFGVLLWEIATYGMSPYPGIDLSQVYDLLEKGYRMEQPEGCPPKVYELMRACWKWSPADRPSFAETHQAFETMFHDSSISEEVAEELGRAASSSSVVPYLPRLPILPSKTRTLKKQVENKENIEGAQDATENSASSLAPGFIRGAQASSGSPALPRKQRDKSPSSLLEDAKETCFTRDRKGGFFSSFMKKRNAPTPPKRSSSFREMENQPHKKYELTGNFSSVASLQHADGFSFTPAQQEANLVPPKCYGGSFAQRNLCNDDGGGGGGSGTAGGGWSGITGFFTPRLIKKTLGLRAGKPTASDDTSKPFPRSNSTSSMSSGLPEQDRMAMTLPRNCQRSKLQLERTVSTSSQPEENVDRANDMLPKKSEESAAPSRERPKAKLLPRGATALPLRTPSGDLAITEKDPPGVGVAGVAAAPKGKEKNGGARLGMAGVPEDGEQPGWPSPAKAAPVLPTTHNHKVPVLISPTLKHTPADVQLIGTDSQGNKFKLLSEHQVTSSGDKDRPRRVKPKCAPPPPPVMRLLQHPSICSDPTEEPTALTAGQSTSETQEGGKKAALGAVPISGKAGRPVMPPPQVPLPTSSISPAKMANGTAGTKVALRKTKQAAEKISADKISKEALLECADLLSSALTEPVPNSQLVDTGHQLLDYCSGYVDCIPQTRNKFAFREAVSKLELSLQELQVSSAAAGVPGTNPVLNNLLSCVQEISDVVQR
Sequence of Aurora kinase B (Homo sapiens) (Q96GD4 whole entry): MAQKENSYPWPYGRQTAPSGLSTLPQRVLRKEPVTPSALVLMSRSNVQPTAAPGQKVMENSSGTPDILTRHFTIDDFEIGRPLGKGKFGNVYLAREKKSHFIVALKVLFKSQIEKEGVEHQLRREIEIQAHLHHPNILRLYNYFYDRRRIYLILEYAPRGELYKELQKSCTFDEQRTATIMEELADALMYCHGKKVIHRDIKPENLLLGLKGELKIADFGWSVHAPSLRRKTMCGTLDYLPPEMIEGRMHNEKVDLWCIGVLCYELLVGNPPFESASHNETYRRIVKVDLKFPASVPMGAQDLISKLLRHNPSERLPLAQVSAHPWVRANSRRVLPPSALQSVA

Turning to `COc1ccc2c(c1)/C(=C/c1cnc[nH]1)C(=O)N2`, the residual activity in [1] amounted to 41%; in [2] it was 47%; in assay [3] it was 42%; in assay [4] it was 2%; in [5], 21%; in assay [6] it was 0%.
Turning to `CCn1cnc2c(Nc3cccc(Cl)c3)nc(N[C@@H]3CCCC[C@@H]3N)nc21`, the residual activity in assay [1] turned out to be 89%; in [7], 95%; in assay [8], 40%; in [9], 62%; in [2] it was 13%; in assay [3] it was 85%. Besides, the residual activity worked out at 68% in assay [4], 21% in assay [5] and 1% in assay [6].
As to `CC(C)[C@H](CO)Nc1nc(Nc2cccc(Cl)c2)c2ncn(C(C)C)c2n1`, the residual activity in assay [10] was 101% (inactive); in assay [1], 96%; in assay [7] it was 62%; in assay [8], 14%; in [9], 22%; in [2], 1%. The residual activity in assay [4] came to 72%; in assay [5] it was 72%; in assay [6] it was 17%.
For the molecule `O=C1Nc2ccc3ncsc3c2/C1=C/c1c[nH]cn1`, the residual activity is 86% (inactive) in assay [10]; 7% in assay [1]; 66% in assay [7]; 20% in [8]; 82% in assay [9]; 33% in assay [2]. For the same molecule, the residual activity is 0% in [3], -2% in [4], 2% in assay [5] and 0% in [6].
Take `COc1ccc2c(c[n+](C)c3c4cc5c(cc4ccc23)OCO5)c1OC`: the residual activity in assay [7] came to 85%; in assay [8] it was 97%; in assay [9] it was 92%; in assay [2], 82%; in assay [3] it was 83%; in assay [4], 75%. The residual activity in [5] turned out to be 130%; in [6], 60%.
In the case of `C[S+]([O-])c1ccc(-c2nc(-c3ccc(F)cc3)c(-c3ccncc3)[nH]2)cc1` (stereo not drawn), the residual activity in assay [10] was 108% (inactive); in assay [1] it was 105%; in assay [8], 72%; in assay [2] it was 55%; in [3] it was 117%; in assay [4], 118%. The residual activity was found to be 102% in assay [5] and 80% in [6].
`O=C1NC(=O)c2c1c1c3ccccc3n3c1c1c2c2ccccc2n1C1CCC3O1`: the residual activity is 60% in assay [1]; 95% in assay [3]; 88% in [4]; 2% in [5]; 4% in assay [6].
Regarding `O=C1c2ccccc2-c2nc3nnnn3nc21`, the residual activity in assay [10] is 113% (inactive); in assay [1] it was 143%; in [7], 107%; in assay [8], 112%; in [2], 113%; in [3], 71%.
`COc1cc2ncnc(Nc3ccc(OCc4ccccc4)cc3)c2cc1OC`: the residual activity in [10] was 101% (inactive); in [1], 92%; in [7], 93%; in assay [8], 111%; in assay [9], 103%; in assay [2], 96%. The residual activity in assay [3] was 41%; in [4], 38%; in [5], 6%; in assay [6], 3%.
Turning to `N/C(=N\[N+](=O)[O-])N/N=C\c1ccc(-c2cccc([N+](=O)[O-])c2)o1`, the residual activity was 86% in assay [1]; 96% in [9]; 83% in [2]; 80% in assay [5]; 53% in assay [6].
With `CC(C)(C)c1cc(C=C(C#N)C#N)cc(Br)c1O`, the residual activity in [10] was 99% (inactive); in [1], 109%; in assay [7], 80%; in assay [8] it was 4%; in [2], 51%; in assay [3], 104%. The results for the residual activity in assay [4], in assay [5] and in assay [6] were 122%, 108% and 45%, respectively.
In the case of `CCc1nc(-c2ccc(OC)cc2)[nH]c1-c1ccncc1`, the residual activity is 105% (inactive) in assay [10]; 104% in [9]; 75% in [2]; 67% in [5]; 62% in assay [6].
As for `c1cc(-c2cnn3cc(-c4ccc(OCCN5CCCCC5)cc4)cnc23)ccn1`, the residual activity in [1] is 84%; in [7] it was 4%; in [8], -4%; in assay [9] it was 12%; in [2], 1%; in [3] it was 64%. The residual activity in assay [4] came to 48%; in assay [5], 18%; in [6], 2%.
With `O=c1[nH]c2ccccc2n1C1CCN(Cc2ccc(-c3nc4cc5[nH]cnc5cc4nc3-c3ccccc3)cc2)CC1`, the residual activity in assay [10] is 109% (inactive); in [1] it was 96%; in assay [7], 114%; in assay [8], 137%; in [9], 117%; in assay [2], 89%. For the same molecule, the residual activity was determined as 70% in assay [3], 92% in assay [4], 116% in assay [5] and 77% in assay [6].
`COC(=O)[C@@]1(O)C[C@H]2O[C@]1(C)n1c3ccccc3c3c4c(c5c6ccccc6n2c5c31)C(=O)NC4`: the residual activity in assay [10] is 52% (inactive); in [1] it was 0%; in [7], 80%; in [8], 51%; in assay [9], 79%; in assay [2], 35%. Moreover, the residual activity in assay [3] is 2%; in [4], -1%; in assay [5], 0%; in assay [6], 0%.
Regarding `COc1cc(OC)c(/C=C2\C(=O)Nc3ccccc32)c(OC)c1`, the residual activity in assay [1] stood at 90%; in assay [7] it was 104%; in [8], 85%; in [9] it was 123%; in assay [2], 77%; in assay [3], 107%. The figures for the residual activity in assay [4], in assay [5] and in assay [6] were 107%, 59% and 48%, respectively.
Regarding `O=[N+]([O-])/C=C/c1ccc2c(c1)OCO2`, the residual activity is 93% (inactive) in assay [10]; 90% in [1]; 96% in assay [7]; 86% in [8]; 104% in assay [9]; 92% in assay [2]. Moreover, the residual activity in assay [3] worked out at 99%; in assay [4], 109%; in [5], 108%; in assay [6], 90%.
